Data on 35 molecules can be found in PubChem BioAssay AID493201 (National Center for Advancing Translational Sciences (NCATS), 2011).

Inconclusive results are not listed. The source made the active and inactive calls. The call rests on the fitted dose curve; in most records, active means well fitted activation curve with a large enough effect; inconclusive means small, poorly fitted or top-dose-only effect; inactive means no such curve, though single readings can be large or run the other way.
Potency means the concentration at half of the fitted maximal effect.

The assay is described as follows: qHTS Assay for Identifying a Potential Treatment of Ataxia-Telangiectasia: Secondary assay (no NCS) hit validation.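 Further: phosphorylated KAP1 signal as a proxy for ATM-like kinase activity.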 On activation: 0% is about no effect. The note with it: A-T patient fibroblasts, AlphaLISA, no DNA damage added, 90 min; series mostly up to 76.9 µM; activation: at the top concentration. An outline of the steps: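 Without NCS-induced DNA breaks, ATM-like activity scored as phospho-KAP1 AlphaLISA signal (pKAP1/total KAP1 bead pair) in ATM-null F2112 fibroblasts; compound series up to 76.7 uM final, 37C incubation, lysates read on AlphaScreen protocol.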
A general note: qHTS replaces the single test concentration by a dilution series.
For the molecule `CCCCN(c1nc2ccccc2nc1Cl)S(=O)(=O)c1ccc(C)cc1`, the “activation” value was 17.4% (inactive).
The same measure, in the same setting: the figure for `C=C(C)n1c(=O)n(Cc2ccccc2C)c2ccccc21` is 23.7% (inactive); for `COC(=O)c1ccc2[nH]c3cccc(/C(=C/c4ccccc4)c4ccccc4)c3c2c1` it is -4.3% (inactive).
On the same count and under the same terms, the figure for `CCC(C)NC(=O)c1cn(CCOC)c(=O)c2c1c1ccccc1n2C` (stereo not given) is 2.54% (inactive); for `CC(C)CN(CC(C)C)C(=O)c1cc2c(=O)n3ccccc3nc2s1` it is 12.9% (inactive).
The same measure, in the same setting: the figure for `COc1ccc2nc(NCCCNC(=O)c3cc(OC)c(OC)c(OC)c3)c(C#N)cc2c1` is 6.45% (inactive).
Regarding `CCc1nnc2n1N=C(c1cccc([N+](=O)[O-])c1)CS2`, the Potency is 51.9 µM (active).
Regarding `Cc1nnc(SCC(=O)NC(=O)Nc2ccc3c(c2)OCCO3)n1N`, the “activation” value was 10.2% (inactive).
Regarding `CCN(CC)c1ccc2cc(-c3nc4ccccc4[nH]3)c(=O)oc2c1`, the “activation” value was -1.08% (inactive).
On the same count and under the same terms, the figure for `O=C(NC12CC3CC(CC(C3)C1)C2)c1cccc(OC(F)F)c1` is -6.45% (inactive).
Take `O=C1CN(C(=O)NCC(=O)N[C@H](C(=O)O)c2ccccc2)c2ccccc2N1`: the “activation” value was -0.87% (inactive).
Same read-out and setting: the figure for `COc1ccc(CNC(=O)COc2cccnc2[N+](=O)[O-])cc1OC` is -13% (inactive).
In the case of `CN(Cc1ccccc1)C(=O)c1cccc(N2C(=O)C3CC=CCC3C2=O)c1` (stereo not given), the “activation” value is -19.5% (inactive).
Same read-out and setting: the figure for `CCOc1cccc(-c2nnc(SCC(=O)Nc3cc(C)ccc3OC)n2N)c1` is 8.6% (inactive); for `CN(C)C(=O)CN(C)S(=O)(=O)c1ccc(Cl)cc1` it is -2.15% (inactive); for `COc1ccc(/C=N/Nc2nc(=O)[nH]nc2C)cc1OC` it is -2.15% (inactive).
The same measure, in the same setting: the figure for `CCOC(=O)CNS(=O)(=O)Cc1ccccc1` is 0% (inactive); for `CCCCCCCCCn1ccc(=N)cc1` it is 22% (inactive); for `O=C(Nc1cc(S(=O)(=O)N2CCOCC2)ccc1Cl)c1cc(=O)c2ccccc2o1` it is -5.22% (inactive).
Same read-out and setting: the figure for `CC(=O)NNC(=O)CN1C(=O)/C(=C/c2ccccc2)SC1=S` is 4.35% (inactive); for `CN(C)c1cc(Nc2ccc(O)cc2)c([N+](=O)[O-])c2nonc12` it is 15.3% (inactive); for `CC(=O)c1ccc([N+](=O)[O-])c(CS(=O)(=O)c2ccc(Cl)cc2)c1` it is 0% (inactive).
Regarding `COc1ccccc1NC(=O)C1CCCN(S(=O)(=O)c2ccc(-n3cnnn3)cc2)C1` (stereo not given), the “activation” value is -4.35% (inactive).
Same read-out and setting: the figure for `COc1ccc(NCc2cc(=O)oc3cc(NC(C)=O)ccc23)cc1` is 7.53% (inactive); for `c1ccc2c(c1)nc(Nc1ccc(N3CCCCC3)cc1)c1nncn12` it is 7.63% (inactive).
The same measure, in the same setting: the figure for `CC(C)c1ccc(-c2cc(C(=O)N3CCOCC3)c3cc(Br)ccc3n2)cc1` is -6.09% (inactive); for `N#Cc1c(-c2ccccc2)cc(-c2ccccc2)[nH]c1=O` it is -3.48% (inactive); for `O=C(NCCCN1CCOCC1)c1ccc2c(c1)N(Cc1cccc(F)c1)C(=O)c1ccccc1S2` it is 18.3% (inactive).
The same measure, in the same setting: the figure for `COc1ccc(C(CNC(=O)C(Cc2ccccc2)NC(N)=O)N(C)C)cc1` (stereo not given) is -3.48% (inactive).
For `CCOc1cccc(/C=C/c2ccc3cccc(O)c3n2)c1OC`, the “activation” value was -5.38% (inactive).
Still for that read-out and setting: the figure for `CN(CCc1ccccn1)C(=O)c1cc(COc2ccc(F)cc2F)on1` is -8.7% (inactive).
With `CCc1ccc(NC(=O)CNCc2ccc(OC)c(OC)c2)cc1`, the “activation” value was -2.15% (inactive).
The same measure, in the same setting: the figure for `Cc1ccnc(NC(=O)c2ccccc2NC(=O)c2ccccc2)c1` is 3.23% (inactive); for `COc1ccc(CNC(=O)CN2C(=O)CSc3ccc(S(=O)(=O)N4CCOCC4)cc32)c(OC)c1` it is 9.57% (inactive).
Same read-out and setting: the figure for `COc1ccc(NC(=O)C2CC2)cc1OC1CCCC1` is -2.15% (inactive).
